Counter-ions that a name gives are not always drawn. A number with no mark means an inactive call.

The test system of the test is WPMY1-TUBA1B-RELA. Briefly: phenotypically active (imaging signature differs from DMSO and reproducible) at any of 0.3-9 uM (binary (1 = active, 0 = inactive)); higher = active. The following applies: treatment time: 24 h. A digest of the protocol: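 Live-cell features were measured per well and normalised to solvent control wells after fifteen gene-edited A549, HepG2 and WPMY1 reporter lines had been treated for 24 h at 0.3, 1, 3 or 9 µM in four wells each. A condition was deviating when ≥3 of 4 wells sat beyond the 95th percentile of control Euclidean distances. It was reproducible when the median replicate Pearson correlation exceeded the 95th percentile of non-replicates. Phenotypic activity demanded both.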
Turning to `CN1C(=O)CC(C)(c2ccccc2)C1=O` (centres undefined) [methsuximide], the phenotypically active was 0.

`O=C(NCCO)c1cc(C(=O)NCCO)cc(C(=O)NCCO)c1`: the phenotypically active was 0.

Take `CO[C@H]1C=CO[C@@]2(C)Oc3c(C)c(O)c4c(O)c(c5c(nc6cc(C)ccn65)c4c3C2=O)NC(=O)C(C)=CC=C[C@H](C)[C@H](O)[C@@H](C)[C@@H](O)[C@@H](C)[C@H](OC(C)=O)[C@@H]1C` [Rifaximin]: the phenotypically active was 0.

For `N#Cc1ccc(C(c2ccc(C#N)cc2)n2cncn2)cc1` [Letrozole], the phenotypically active is 0.

As to `NC(=O)c1cccc(-c2cccc(OC(=O)NC3CCCCC3)c2)c1`, the phenotypically active is 0.

Turning to `O=C(Nc1cccnc1)c1cc(-c2ccnc(F)c2)ccc1OCc1ccccc1`, the phenotypically active was 0.

Take `O=C(O)CCCC[C@@H]1SC[C@@H]2NC(=O)N[C@@H]21` [Biotin]: the phenotypically active is 0.

With `NS(=O)(=O)c1cc2c(cc1Cl)NC(C(Cl)Cl)NS2(=O)=O` (centres undefined) [trichlormethiazide], the phenotypically active was 0.

As for `CCn1c(=O)c2cc(C(N)=O)c(N)nc2n(C2CC2)c1=O`, the phenotypically active was 0.

As to `CCCSc1nc2c(c(=O)n1-c1ccccc1)SCC2`, the phenotypically active was 0.

Take `COc1cc(C#N)ccc1S(=O)(=O)Nc1ccc2c(c1)cc(C)c(=O)n2C`: the phenotypically active is 0.

Consider `CC(C)(C)NC[C@H](O)COc1nsnc1N1CCOCC1` [timolol], for which the phenotypically active is 0.

Turning to `CC[N+](CC)(CC)CCC(O)(c1ccccc1)C1CCCCC1` (centres undefined) [tridihexethyl], the phenotypically active is 0.

Take `COC(=O)C1=CO[C@@H](O[C@@H]2O[C@H](CO)[C@@H](O)[C@H](O)[C@H]2O)[C@H]2[C@@H]1C(=O)C[C@@H]2C` [Verbenaline]: the phenotypically active was 0.

For the compound `Nc1ncnc2c1ncn2[C@H]1O[C@@H](C(=O)N2CCN(CC(=O)Nc3cccc4c3CNC4=O)CC2)[C@H](O)[C@@H]1O`, the phenotypically active was 0.

In the case of `COc1ccc2cc(CCC(C)=O)ccc2c1` [nabumetone], the phenotypically active was 0.

Consider `CC(C)c1ccc2oc3nc(N)c(C(=O)O)cc3c(=O)c2c1` [Amlexanox], for which the phenotypically active was 0.

For the compound `O=C(/C=C/N1C[C@H]2C[C@@H]1CN2c1ccccn1)c1ccccc1O`, the phenotypically active was 0.

Take `C#CCN(C)Cc1ccccc1` [pargyline]: the phenotypically active was 0.

On to `Cc1nc2c(O)cccc2c(=O)[nH]1`, for which the phenotypically active is 0.

`CC(C)Cn1c(=O)n(C)c(=O)c2[nH]cnc21`: the phenotypically active was 0.

Consider `COc1ccccc1OCC(O)CN1CCN(CC(=O)Nc2c(C)cccc2C)CC1` (centres undefined) [ranolazine], for which the phenotypically active is 0.

Turning to `COC(=O)c1c(C)cc(OC(=O)c2c(C)cc(O)c(C=O)c2O)c(C)c1O` [Atranorin], the phenotypically active was 0.

`CC(C)NCCCC1(C(N)=O)c2ccccc2-c2ccccc21` [indecainide]: the phenotypically active was 0.

With `O=C1c2ccccc2C(Cc2ccncc2)(Cc2ccncc2)c2ccccc21`, the phenotypically active is 0.

As to `CC1=NN(c2ccc(C(=O)O)cc2)C(=O)/C1=C\c1ccc(-c2cc(C)c(C)cc2[N+](=O)[O-])o1`, the phenotypically active is 0.

Regarding `CCCC(=O)Nc1ncnc2c1ncn2[C@@H]1O[C@@H]2COP(=O)(O)O[C@H]2[C@H]1OC(=O)CCC` [Dibutyryl-cAMP, sodium salt], the phenotypically active is 0.

In the case of `CCO[C@@H](Cc1ccc(OCCc2ccc(OS(C)(=O)=O)cc2)cc1)C(=O)O` [Tesaglitazar], the phenotypically active is 0.

In the case of `O=c1[nH]cnc2ccccc12`, the phenotypically active is 0.

Turning to `S=P(N1CC1)(N1CC1)N1CC1` [thiotepa], the phenotypically active was 0.

With `C[C@](N)(Cc1ccc(O)c(O)c1)C(=O)O` [methyldopa], the phenotypically active is 0.

`CC1CCC(C(C)C)C(O)C1` [L-menthol]: the phenotypically active is 0.

On to `CCCCC1=NC2(CCCC2)C(=O)N1Cc1ccc(-c2ccccc2-c2nnn[nH]2)cc1` [irbesartan], for which the phenotypically active was 0.

With `CC(=O)Oc1ccccc1C(=O)O` [aspirin], the phenotypically active is 0.

For `CC(C(=O)O)c1ccc(C(=O)c2cccs2)cc1` (centres undefined) [suprofen], the phenotypically active was 0.

Regarding `FC(F)OC(F)C(F)(F)F` (centres undefined) [desflurane], the phenotypically active was 0.

For `CC(C)NCC(O)c1ccc(NS(C)(=O)=O)cc1` (centres undefined) [sotalol], the phenotypically active is 0.

As to `COc1ccc(C(C)=O)c(O)c1` [2'-Hydroxy-4'-Methoxyacetophenone], the phenotypically active was 0.

Take `CC(=O)[C@H]1CC[C@H]2[C@@H]3CCC4=CC(=O)CC[C@]4(C)[C@H]3CC[C@]12C` [progesterone]: the phenotypically active was 0.

The record behind these values is the supplement of paper PMC7411054.
